High-throughput results (PubChem BioAssay)
SARS PLP yeast: SARS-CoV PLP inhibition in yeast | Potency, µM (titrated, usually from 32.9 µM), for inactives: top-dose activity, positive = growth rescue, usual class: activators | S. cerevisiae expressing SARS-CoV PLpro, growth rescue | actives 0.19% (n = 330,000); calls by dose curve; note: potency is the fitted concentration of half-maximal effect; 0% is about no effect; nearly all actives have a fitted effect of over 55% in size
Pf growth 96h: P. falciparum growth inhibition at 96 hours. actives 6.9% (n = 320,000). P. falciparum luciferase reporter growth, 96 h. Potency, µM (top dose mostly 28.7 µM), without a hit: at the highest dose activity change, negative = inhibition, hits mostly inhibitors. AID 504834; note: potency is the fitted concentration of half-maximal effect; % is set by controls: 0 for no effect and ±100 for the full control effect
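Erythrocytes infected with luciferase-expressing P. falciparum were dispensed at 2% hematocrit and 0.05% parasitemia (final), then incubated with compounds 96 hours at 37 C in 5% CO2. Luminescence after detection reagent addition reported growth.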
Shiga toxin inh: Shiga toxin inhibition. inhibition, % at 38.7 µM. AID 2315. actives 9.2% (n = 290,000). Vero cells, Shiga toxin protein synthesis inhibition reporter; in the data active = inhibition mostly above about 28%, no sharp cut-off; inactive = mostly below about 43%; note: 0% is about no effect
Pf growth 48h: P. falciparum growth inhibition at 48 hours (one generation) | P. falciparum luciferase growth in erythrocytes, 48 h | Potency, µM (top dose mostly 28.7 µM), for inactives: top-dose activity change, negative = inhibition, usual class: inhibitors | actives 5.9% (n = 310,000); note: potency is the fitted concentration of half-maximal effect; % is set by controls: 0 for no effect and ±100 for the full control effect
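Firefly luciferase activity from engineered P. falciparum reports growth; inhibitors lower the luminescent signal. Cultures contained 2% hematocrit erythrocytes at 0.1% final parasitemia.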
AMA1-RON2 inh: AMA1-RON2 (P. falciparum) interaction inhibition. AID 720542. Potency, µM (series often up to 58.2 µM), for the others: at the top dose activity change, negative = inhibition, most hits filed as inhibitors. actives 0.2% (n = 360,000). AlphaScreen AMA1-biotinylated RON2 peptide binding;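 note: potency is the fitted concentration of half-maximal effect; 0% = vehicle wells and -100% = peptide control; nearly all actives have a fitted effect of over 45% in size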
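AMA1 (3D7) with his tag at 25 nM final met compounds first, then biotinylated RON2 peptide at 25 nM; detection used donor plus acceptor beads, 10 µg/mL apiece, read by AlphaScreen after 30 min at room temperature.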
CHX counter: counter-screen for Shiga toxin inhibitors: cycloheximide protein synthesis inhibition. actives 12% (n = 300,000). max response, %. cell reporter, cycloheximide protein synthesis inhibition counterscreen; in the data active = max response mostly above about 13%, no sharp cut-off; inactive = mostly below about 14%; note: read at 38.3 µM for the half of the compounds with a filed dose; 0% is about no effect
Numbers without * were called inactive; ? = inconclusive; . = no result shown; + = active, no number; [ ] = another dose, or the depositor's remark. The list is not random: actives were taken first. Their share in the collection is about 19%. Unless noted, calls come from the whole dose curve; as a rule, active = well fitted curve in the direction sought with a large enough effect; inconclusive = small, poorly fitted or top-dose-only effect, or another doubt; inactive = no such curve, though single readings can be large; an effect the other way counts as inactive or inconclusive.

SMILES | SARS PLP yeast | Pf growth 96h | Shiga toxin inh | Pf growth 48h | AMA1-RON2 inh | CHX counter
CC1Cc2ccccc2N1C(=O)C1CCCN(S(=O)(=O)c2cccc3cccnc23)C1 (stereo not drawn) | -10% | ? | -8 | . | -9% | -3
O=[N+]([O-])c1ccc(CN2CCN(c3nc4ccccc4s3)CC2)cc1 | 2% | ? | 24 | 29% | 2% | 12*
CC1=NN(C(=O)c2ccccc2)C(O)(c2ccc(Br)cc2)C1 (stereo not drawn) | -2% | 3.7µM* | 68* | ? | 7% | 44*
O=[N+]([O-])c1cccnc1Oc1ccc(C2SCCS2)cc1 | 0% | 10µM* | 73* | 4.7µM* | -17% | 58*
Clc1ccc(/C=N/N2CCN(Cc3ccccc3Cl)CC2)cc1 | 0% | 1% | -4 | -4% | 13µM* | 9
CCCNC(=O)OCCC12CC3CC(CC(C3)C1)C2 | -1% | 67% | 25* | 18% | 27% | 59*
O=C(NCc1ccc(F)cc1)N1CCc2ccccc2C1 | -4% | -21% | 69 | 20% | 14% | 36*
Cc1noc(C)c1S(=O)(=O)Nc1ccccc1N1CCOCC1 | 1% | ? | -7 | -16% | -20% | -2
CSCCC(=O)Nc1nc(-c2ccccn2)cs1 | 7% | ? | 36 | ? | 78% | 21*
COC(=O)[C@]1(Sc2ccc(C)cc2)CC(=O)N[C@@H]1c1ccco1 | . | . | . | . | -2% | .
CCC(=O)N1N=C(c2ccccc2)CC1c1ccccc1 (stereo not drawn) | -3% | ? | 1 | ? | -4% | -2
CC1(CC(=O)N/N=C/c2ccc(-c3ccc(C(=O)O)cc3)o2)OCCO1 | -8% | 27% | 20 | 44% | 27% | 21
Cc1nc2ccc(Cl)cc2c(-c2ccccc2F)c1CC(=O)O | ? | 16% | 3 | -5% | 1% | -1
Cc1c(CCOC(=O)CC23CC4CC(CC(C4)C2)C3)sc[n+]1CC(=O)c1ccccc1 | 0% | 52% | -3 | 13µM* | 14% | 1
CCC(C)n1c(SCC(=O)NC2CCS(=O)(=O)C2)nc2ccccc2c1=O (stereo not drawn) | 5% | -29% | . | ? | -14% | .
Fc1ccc(-n2c(-c3cccs3)nc3nc4ccccc4nc32)cc1 | 22% | ? | 2 | -9% | -8% | -5
CC(=O)c1ccc(NC(=O)C(=O)c2cn(CC(=O)N3CCCCC3)c3ccccc23)cc1 | 20% | ? | -3 | 33% | 5% | -3
Cc1occc1C(=O)Nc1cccc([N+](=O)[O-])c1 | -6% | 18% | 17 | 65% | -6% | -2
Cc1ccsc1C(=O)Nc1ccc(S(=O)(=O)N2CCOCC2)cc1 | 0% | -23% | . | -1% | 21% | .
N[C@H](CC(=O)O)C(=O)O | . | ? | . | 3% | . | .
COC(=O)Cn1c(=NC(=O)c2ccc([N+](=O)[O-])s2)sc2cc(Br)ccc21 | -27% | 0.83µM* | 39 | ? | . | 15*
Cc1ccc(C(=O)C(C)OC(=O)C2CCN(c3ccc(C(F)(F)F)cn3)CC2)cc1 (stereo not drawn) | -1% | 5% | . | ? | -9% | .
CC1(CC(=O)N/N=C/c2ccc(-c3ccc(Cl)cc3)o2)OCCO1 | -3% | ? | 13 | 55% | -10% | 15*
COc1ccc2c(c1)C(=NNc1ccc(C(=O)O)cc1)c1cc(OC)ccc1-2 | 0% | 35% | 43 | ? | -1% | 9
O=C(NC1CCN(Cc2ccccc2)CC1)c1ccccc1OCc1ccccc1Cl | -2% | ? | -16 | ? | -26% | -2
SMILES | SARS PLP yeast | Pf growth 96h | Shiga toxin inh | Pf growth 48h | AMA1-RON2 inh | CHX counter
Cc1cc(C)c(-n2c(SCc3nc4ccccc4s3)n[nH]c2=O)c(C)c1 | -6% | 1% | 6 | ? | -14% | 4
O=C(NNC(=O)c1ccc(F)c(S(=O)(=O)N2CCOCC2)c1)c1ccc(Br)cc1 | -13% | 1% | . | 2% | 67% | .
O=C(COC(=O)c1ccco1)Nc1nc2ccc([N+](=O)[O-])cc2s1 | -1% | 6% | 2 | 22% | -9% | 19
COc1ccc(/C=C/C(=O)NC(=S)N2CCSCC2)cc1 | 1% | 247% | 49 | 8% | 46% | 37*
CCOC(=O)CCc1c(C)nc2cc(-c3ccc(Cl)cc3)[nH]n2c1=O | 5% | . | -5 | ? | 6% | 7
O=C(/C=C/c1ccc(F)cc1)N1CCN(c2ccccn2)CC1 | 8% | 36% | + | -4% | 7% | 15
CN(C(=O)CSc1nc2[nH]ncc2c(=O)[nH]1)c1ccccc1 | -1% | 7% | . | 5% | 7% | .
CC(C)(C)c1ccccc1OCC(=O)NCc1ccccc1 | 2% | 16% | . | 4% | -1% | -2
CCOC(=O)[C@]12CCCC=C1N(Cc1ccc(Cl)cc1Cl)C(=O)[C@H](CC(=O)NCc1cccc3ccccc13)C2 | . | . | . | . | -6% | .
COC(=O)[C@]1(Cc2ccccc2)N[C@H](c2ccc(-c3cccc(Cl)c3)cc2)[C@@H]2C(=O)N(C)C(=O)[C@@H]21 | -7% | 5.2µM* | . | 13µM* | -17% | .
CCC(=O)Nc1cc(-c2nn(C)c(=O)c3ccccc23)ccc1N1CCCCC1 | -1% | 75% | -3 | 5.2µM* | 48% | -3
C/C(=N/NC(=O)c1cccc(C)c1)c1c(O)cc(C)oc1=O | -33% | 21% | 61* | 27% | 43% | 31*
COc1ccc(NC(=O)c2sc3nc(-c4cccnc4)ccc3c2N)cc1 | 0% | -6% | 18 | -1% | 10% | -2
Cn1c(=O)c2c(nc(CN3CCN(Cc4ccccc4)CC3)n2Cc2ccccc2)n(C)c1=O | -6% | ? | -11 | ? | . | -3
NC(=O)COC(=O)CN1C(=O)C2CCCCC2C1=O (stereo not drawn) | -2% | ? | -8 | 9% | 10% | 1
Cc1cc(NC(=O)CSc2nnc(-c3ccncc3)n2N)ccc1Br | 2% | -24% | 25 | 1% | 21% | -2
CN(C)c1oc(-c2ccc(OCc3ccccc3)cc2)nc1C#N | -11% | 5.2µM* | 49* | -14% | -29% | 31*
Cc1nc2cc(-c3ccc(Br)cc3)[nH]n2c(=O)c1Cl | -6% | 9.3µM* | -3 | ? | 1% | -4
Nc1nonc1-c1noc(-c2ccccc2Br)n1 | -3% | ? | 38* | 41% | 13% | 30*
COc1ccc(-c2noc(Cc3ccc(Cl)cc3)n2)cc1OC | -14% | ? | 8 | 4% | -11% | 6
CCCCN(CC)Cc1c(C)[nH]c2c(ccc3ccccc32)c1=O | 1% | -10% | 12 | ? | 7% | 5
Nc1nc(SCc2ccccc2)n[nH]1 | 0% | 43% | 19 | 6% | -1% | 11*
O=C(Nc1nccs1)c1ccc2nccnc2c1 | -2% | -64% | 45* | 92% | 0% | 24*
CC(C)(C)c1ccc(C(=O)N2CCC(C(=O)NCc3ccco3)CC2)cc1 | -11% | 8% | 14 | ? | -5% | -2
CCN(CC)CCN1C(=O)C(=O)/C(=C(/O)c2c(C)[nH]c(C(=O)OC)c2C)C1c1cccs1 (stereo not drawn) | 6% | 44% | 24 | . | 16% | 23*
